Test results from PubChem BioAssay (NCATS).
Inconclusive results are not listed. Entries that show only a call come without a potency. Active and inactive are the calls of the source. Calls come from the whole dose curve; as a rule, active = well fitted inhibition curve with a large enough effect; inconclusive = small, poorly fitted or top-dose-only effect; inactive = flat fitted curve, though single readings scatter.

System: 7G8
Test: qHTS profiling for inhibitors of Plasmodium falciparum proliferation (AID 504749); note: nearly all actives have a fitted effect of over 60% in size
Conditions: P. falciparum in erythrocytes, SYBR Green DNA, 72 h; series mostly up to 28.7 µM
In short: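 In a 72 h erythrocytic culture (37 C, humidified, 5% CO2) at 2.5% hematocrit and 0.3% starting parasitemia, compounds were tested; SYBR Green I in detergent lysis buffer stained parasite DNA overnight.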

Structure (SMILES)	Potency
COc1cccc2c1C(=O)c1c(O)c3c(c(O)c1C2=O)C[C@](O)(C(=O)CO)C[C@@H]3O[C@H]1C[C@H](N)[C@@H](O)[C@H](C)O1	inactive
CC(C)(C)NC[C@@H](O)c1ccc(O)c(CO)n1	inactive
